Source: PubChem
A selection: hits, their analogues and other compounds. The true share with any hit is near 2.3%.
Pol kappa inh: inhibitors of human DNA polymerase kappa | hit rate 0.53% among 400,000 | Potency, µM (titrated, usually from 107 µM), inactives show at the top dose activity, negative = inhibition, hits mostly inhibitors | purified Pol kappa, fluorescent DNA synthesis assay, 10 min | Q9UBT6; further: potency means the concentration at half of the fitted maximal effect; on the % scale 0 is the no-effect control and ±100 the full control effect
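Pol kappa 10 nM + cpd, 15 min RT; start w/ substrate 50 nM final; fluorescence kinetic read, 0 and 10 min. Neg ctrl: buffer, no enzyme.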
POLI inh: inhibitors of human DNA polymerase iota; Q9UNA4; AID 588590; Potency, µM (titrated, usually from 115 µM), without a hit: at the top dose activity, negative = inhibition, most hits filed as inhibitors; hit rate 1% among 390,000; Pol iota fluorescent replication assay, 10 min; further: potency means the concentration at half of the fitted maximal effect
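Fluorescent replication assay read twice, at 0 min and 10 min after adding 50 nM (final) substrate. Enzyme (10 nM) and compounds were first incubated 15 min at room temperature; enzyme-free buffer wells were negative controls.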
Pol eta inh-1: blocks human DNA polymerase eta activity | Q9Y253 | recombinant Pol eta, fluorescent DNA replication assay | Potency, µM (top dose mostly 114 µM), without a hit: top-dose activity change, negative = inhibition, most hits filed as inhibitors | hit rate 1.2% among 390,000 | AID 588591; further: potency means the concentration at half of the fitted maximal effect; on the % scale 0 is the no-effect control and ±100 the full control effect
Target sequence (Q9Y253 whole entry, looked up): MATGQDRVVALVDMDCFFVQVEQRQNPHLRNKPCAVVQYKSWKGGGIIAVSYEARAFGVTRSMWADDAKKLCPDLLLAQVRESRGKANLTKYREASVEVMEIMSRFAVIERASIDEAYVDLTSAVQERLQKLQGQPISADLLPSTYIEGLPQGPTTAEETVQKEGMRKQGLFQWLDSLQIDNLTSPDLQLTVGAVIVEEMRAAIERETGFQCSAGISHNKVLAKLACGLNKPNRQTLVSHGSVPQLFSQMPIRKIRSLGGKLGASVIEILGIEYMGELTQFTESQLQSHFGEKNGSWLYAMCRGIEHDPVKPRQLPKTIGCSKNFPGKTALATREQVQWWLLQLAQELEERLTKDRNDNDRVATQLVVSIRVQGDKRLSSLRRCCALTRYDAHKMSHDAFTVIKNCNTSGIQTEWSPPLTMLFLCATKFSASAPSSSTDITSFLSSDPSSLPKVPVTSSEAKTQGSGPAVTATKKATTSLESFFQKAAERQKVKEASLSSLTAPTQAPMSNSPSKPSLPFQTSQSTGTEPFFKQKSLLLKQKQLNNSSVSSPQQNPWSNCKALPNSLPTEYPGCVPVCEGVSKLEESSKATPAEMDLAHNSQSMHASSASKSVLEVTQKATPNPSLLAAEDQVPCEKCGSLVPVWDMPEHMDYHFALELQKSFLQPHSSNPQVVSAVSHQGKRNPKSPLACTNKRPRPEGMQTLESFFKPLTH
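Pol eta (10 nM) was preincubated with compounds for 15 min at room temperature, after which fluorescent replication substrate (50 nM final) was added to start the reaction. Fluorescence was read kinetically at 0 and 10 min.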
POLB inh: blocks human DNA polymerase beta activity; Potency, µM (doses to about 114 µM), without a hit: top-dose activity change, negative = inhibition, hits mostly inhibitors; P06746; hit rate 1.3% among 340,000; Pol beta primer extension/strand displacement, fluorescence kinetic; AID 485314; further: potency means the concentration at half of the fitted maximal effect; on the % scale 0 is the no-effect control and ±100 the full control effect
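Curves were derived by four-parameter Hill fits of normalized qHTS data. The kinetic fluorescent primer-extension read was taken at 0 and 10 min after 50 nM substrate, following a 15 min room-temperature preincubation of 10 nM enzyme with compounds.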
WRN helicase inh: WRN helicase (human) inhibition; Q14191; hit rate 0.46% among 360,000; WRN helicase unwinding, fluorescent forked duplex, kinetic; AID 651768; Potency, µM (highest dose often 114 µM), for the others: at the top dose activity change, negative = inhibition, usual class: inhibitors; further: potency means the concentration at half of the fitted maximal effect; on the % scale 0 is the no-effect control and ±100 the full control effect; nearly all actives have a fitted effect of over 55% in size
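WRN at 20 nM final preincubated with compound 15 min at room temperature; reaction started with 100 nM fluorophore/quencher forked duplex oligonucleotide and 2 mM ATP final. Unwinding followed kinetically by red fluorescence (ex 525, em 598 nm).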
GALK confirm: confirmation of human galactokinase (GALK) inhibitors | shares compounds with Pol eta inh-1 | purified GALK, Kinase-Glo ATP depletion luminescence | Potency, µM (titrated, usually from 115 µM), inactives show at the highest dose activity, negative = inhibition, hits mostly inhibitors | hit rate 70% among 150
Redox cycling: counter-screen for GALK inhibitors: redox cycling H2O2 generation. shares compounds with Pol eta inh-1. Phenol red-HRP H2O2 redox cycling, absorbance 600 nm. Potency, µM (titrated, usually from 115 µM), inactives show at the top dose activity change, negative = H2O2 signal, hits mostly inhibitors. hit rate 40% among 150. AID 2035
HEK293 tox: HEK-293 cytotoxicity, GALK inhibitor secondary; shares compounds with Pol eta inh-1; Potency, µM (doses to about 46.1 µM), inactives show at the highest dose activity change, negative = cytotoxicity, actives largely listed as inhibitors; HEK-293 viability, ATP luminescence (CellTiter-Glo), 24/48 h; hit rate 10% among 170; AID 2547; further: potency means the concentration at half of the fitted maximal effect; on the % scale 0 is the no-effect control and ±100 the full control effect
Pol eta inh-2: confirmation of human DNA polymerase eta inhibitors | shares compounds with Pol eta inh-1 | Pol eta primer extension, TAMRA/BHQ fluorescence, 10 min | Potency, µM, usual class: inhibitors | hit rate 64% among 2,600; further: potency means the concentration at half of the fitted maximal effect
* marks the source's active call; other numbers are inactive results; ? = inconclusive; nt = not tested or not shown; ! = not confirmed by another sample; [ ] = dose if it differs, or a comment. The call rests on the fitted dose curve; in most records, active means well fitted curve in the direction sought with a large enough effect; inconclusive means small, poorly fitted or top-dose-only effect, or another doubt; inactive means no such curve, though single readings can be large; an effect the other way counts as inactive or inconclusive.

SMILES	Pol kappa inh	POLI inh	Pol eta inh-1	POLB inh	WRN helicase inh	Pol eta inh-2	others
CCC(C)c1ccccc1OCCn1c(CCNC(=O)C2CCCCC2)nc2ccccc21 (centres undefined)	-16.9%	-3.1%	nt	nt	nt	nt
Cc1nc2ccc3nc(NC(=O)c4ccco4)sc3c2s1	?	?	?	nt	?	?
COc1ccc2oc(C(=O)Nc3ccc(N4CCOCC4)cc3)c(C)c2c1	?	?	12.6µM*	nt	?	37.9*
Cc1cc(Nc2cccc(Cl)c2)nc2ccc(NC(=O)COc3ccc(Cl)cc3)cc12	?	10.6%	-16.3%	-21.3%	nt	nt
Cc1ccc(C)c(Cn2nnc3c(=O)[nH]c(C(=O)NCc4ccco4)nc32)c1	89.1µM*	22.4µM*	31.6µM*	4.4%	?	75.7*
S=c1[nH]nc(-c2cc(-c3ccccc3)n[nH]2)n1/N=C/c1cccc(Cl)c1	?	25.1µM*	39.8µM*	7.08µM*	50.1µM*	26.9*
Cc1ccc2nc(Cl)c(/C=N/Nc3ccc(C(=O)O)cc3)cc2c1	?	-37.3%	22.4µM*	-21.0%	-32.0%	26.9*
Cc1ccc([N+](=O)[O-])cc1S(=O)(=O)Nc1ccc(C(=O)NCc2ccccn2)cc1	?	?	?	nt	-24.9%	?
CCCSC1=N/C(=C\c2ccc([N+](=O)[O-])o2)C(=O)S1	20µM*	?	?	2.82µM*	22.4µM*	75.7*
O=C(/C=C/c1ccccc1)N1CCN(Cc2cc(=O)n3nc(-c4ccccc4)sc3n2)CC1	-3.1%[60.1 µM]	-7.2%	-10.5%	-21.3%	nt	nt
CCOC(=O)Cc1cc(=O)n2[nH]c(C)c(-c3ccccc3)c2n1	?	?	4.9%	?	-11.4%[57.1 µM]	nt
C=CCOc1cccc(C2C(C(=O)c3ccco3)=C(O)C(=O)N2Cc2ccco2)c1 (centres undefined)	-12.9%	?	?	3.1%	-16.4%	?
CC(C)Oc1ccc(CNC(=O)C2CCN(C(=O)N3CCOc4ccc(Cl)cc43)CC2)cc1	-33.6%	11.4%	-17.4%	4.7%	nt	nt
O=C(NCC1CCCO1)c1cc(-c2ccco2)nc2ccccc12 (centres undefined)	?	?	15.8µM*	44.7µM*	-28.2%	84.9*
CCOC(=O)C1=C(O)/C(=C/c2cc(OC)c(O)c(OC)c2)SC1=Nc1ccc(OC)cc1	-1.9%	?	-11.7%	4.3%	-11.1%[11.6 µM]	nt
CN(C)CCCn1c2c3ccccc3ccc2c2oc(=O)c3ccccc3c21	50.1µM*!	14.1µM*	?	nt	-4.9%[11.6 µM]	?
C[C@@H](C(=O)Nc1nc(-c2ccccn2)cs1)N1C(=O)C2CCCCC2C1=O (some centres undefined)	-14.9%	7.08µM*	12.6µM*	12.6µM*	?	?
CCc1ccc(NC(=O)CC2C(=O)N(c3ccc(C)cc3)C(=O)N2C2CCCC2)cc1 (centres undefined)	-6.1%	13.3%	-23.0%	-1.1%	nt	nt
COc1ccc2nc(-c3ccccc3)cc(C(=O)OCC(=O)N3CCCCC3)c2c1	-39.3%	?	?	nt	-30.8%	nt
Cc1cc(NC(=O)CN(C)S(=O)(=O)c2ccc3c(c2)CCC(=O)N3)ccc1Br	-14.4%	6.7%	-6.3%	-1.2%	nt	nt
CCOC(=O)c1c(NS(=O)(=O)c2ccc(Br)cc2)sc2c1CCC2	79.4µM*	11.2µM*	20µM*	nt	?	?
CC(=O)NC(Cc1ccc([N+](=O)[O-])cc1)C(=O)NCC(N)C(=O)c1ccccc1 (centres undefined)	-8.3%	-9.8%	nt	nt	nt	nt
Cc1ccc(C2Nc3ccc4ccccc4c3C3=C2C(=O)CC(C)(C)C3)o1 (centres undefined)	-10.6%	25.3%	-11.6%	-14.8%	-7.2%	nt
Cc1ccc(Cn2c(/C=C/c3ccco3)nc3ccccc32)cc1	-12.6%	-15.8%	-16.7%	?	-11.7%	nt
C=CCN(CC=C)CC(=O)Nn1c(C)ccc1C	?	?	20µM*	nt	?	?
SMILES	Pol kappa inh	POLI inh	Pol eta inh-1	POLB inh	WRN helicase inh	Pol eta inh-2	others
CCc1ccc2nc3nc(C)cc(C)c3c(N)c2c1	-10.1%	?	1.7%	?	21.7%[57.1 µM]	nt
CC1OC2(C)OC(=N)C1(C#N)C(C#N)(C#N)C2c1ccccc1 (centres undefined)	-7.0%	20.9%	?	-3.0%	-19.6%	nt
O=C1C=C(c2ccc3cc[nH]c3c2)C[C@@H](c2ccc3c(c2)OCO3)C1	79.4µM*	14.1µM*	22.4µM*	nt	?	75.7*
O=C(O)/C=C/c1ccc(S(=O)(=O)Nc2ccc(C(=O)NCC(=O)O)cc2)cc1	?	?	17.8µM*	-15.8%	-1.8%[11.6 µM]	?
O=C(O)c1cccc(COc2ccc3c(c2)CCC3)c1	?	?	39.8µM*	22.4µM*	0.7%[11.6 µM]	47.8*
CCOC(=O)N/N=C\C=C\c1ccco1	-37.4%	?	79.4µM*	?	-5.2%[11.6 µM]	75.7*
COc1ccc(NC(=O)c2ccc3c(=O)n4nc(Nc5cccc(Cl)c5C)sc4nc3c2)cc1	-13.3%	-14.2%	6.0%	-45.0%	nt	nt
O=c1[nH]c(/C=C/c2ccc([N+](=O)[O-])cc2)c([N+](=O)[O-])c(=O)[nH]1	-4.3%	?	44.7µM*	-3.0%	-24.5%	?	GALK confirm=37.5µM*;Redox cycling=-2.5%;HEK293 tox=6.2%
O=C(Nc1cccc(-c2cn3cccnc3n2)c1)c1ccco1	-4.0%	3.0%	-5.3%	-11.6%	-3.5%	nt
CC(C)NS(=O)(=O)c1ccc2[nH]c3nc(SCC(=O)Nc4ccc(F)c(F)c4)nnc3c2c1	79.4µM*	79.4µM*	nt	nt	nt	?
COc1ccc2c(c1OC)C(=O)OC2Nc1nc(-c2cc3cc(Br)ccc3oc2=O)cs1 (centres undefined)	-19.6%	?	-9.9%	?	-13.2%[11.6 µM]	?
COc1ccc(/C=N\NC(=O)c2ccccc2F)cc1COc1ccc(F)cc1F	-8.0%	-20.0%	-13.1%	35.3%	-6.3%	nt
CCOC(=O)c1[nH]c(C)c(C(=O)Nc2ccc(F)cc2)c1C	-19.2%	7.5%	-18.0%	38.2%	-3.7%	nt
